Experimental data reported in PubChem BioAssay (EPA / NIEHS).
The source made the active and inactive calls. How the source made its calls: active means hit-call score of the fitted dose curve at least 0.9, where 1 is the maximum; inactive means score below 0.9.

Key:
[1] = APR_HepG2_CellLoss_72hr: Apredica 72-hour HepG2 Assay for Cell Loss (AID 2282915); conditions: high-content imaging
How it was run: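 Cell number comes from Hoechst 33342-labelled nuclei, imaged at 20x after 3.7% formaldehyde fixation. Dosing was 0.39–200 uM, ten concentrations in duplicate, 0.5% DMSO final, for 72 h. Bidirectional fit relative to DMSO baseline.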

[2] = APR_HepG2_P-H2AX_72hr: Apredica 72-hour HepG2 Assay for H2AX Phosphorylation (AID 2282916); conditions: imaging, actives raise or lower the signal;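 further: phospho-histone H2A.x immunostain intensity per cell marking DNA damage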
How it was run: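 Human hepatoma HepG2 cells are dosed across ten concentrations (0.39 to 200 uM, 0.5% v/v DMSO) and incubated 72 hr. Phospho-histone H2A.x is then detected by antibody staining alongside c-Jun and Hoechst, and quantified by automated fluorescence imaging.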

[3] = APR_HepG2_MitoticArrest_72hr: Apredica 72-hour HepG2 Assay for Mitotic Arrest (AID 2282918); conditions: high-content imaging, actives raise or lower the signal
How it was run: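 HepG2, 72 hr exposure, 0.39–200 uM in duplicate, 0.5% v/v DMSO final. Formaldehyde-fixed, Triton-permeabilized, anti-phospho-histone H3/FITC plus Hoechst. ArrayScan imaging at 20x; curves fit bidirectionally against DMSO baseline.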

[4] = APR_HepG2_MicrotubuleCSK_72hr: Apredica 72-hour HepG2 Assay for Microtubule CSK Stabilty (AID 2282919); conditions: HepG2 microtubule cytoskeleton, high-content imaging, actives raise or lower the signal
How it was run: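 High-content imaging of alpha-tubulin staining in fixed HepG2 cells after 72 hr treatment with ten concentrations from 0.39 to 200 uM (0.5% DMSO). Fitting was bidirectional against DMSO; taxol served as positive control.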

[5] = APR_HepG2_P-H2AX_24hr: Apredica 24-hour HepG2 Assay for H2AX Phosphorylation (AID 2282920); conditions: high-content imaging, actives raise or lower the signal
How it was run: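 HCS fluorescence imaging of phospho-H2A.x immunostain (with Hoechst 33342 nuclear counterstain) in HepG2 after 24 hr compound exposure; 10 concentrations, 0.39–200 uM, duplicate wells, 0.5% v/v DMSO. Gain or loss of signal fitted relative to DMSO baseline.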

[6] = APR_HepG2_StressKinase_72hr: Apredica 72-hour HepG2 Assay for Stress Kinase (AID 2282921); conditions: HepG2 stress kinase (phospho-c-Jun) imaging, actives raise or lower the signal
How it was run: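 After a 72 h compound treatment spanning 0.39 to 200 uM, formaldehyde-fixed cells are labelled for phosphorylated c-Jun and nuclei, imaged by automated fluorescence microscopy, and activity is fitted in both directions relative to DMSO controls.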

[7] = APR_HepG2_StressKinase_24hr: Apredica 24-hour HepG2 Assay for Stress Kinase (AID 2282922); conditions: HepG2 stress kinase (phospho-c-Jun) imaging, actives raise or lower the signal
How it was run: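 High-content imaging of phospho-c-Jun immunofluorescence in fixed, permeabilized HepG2 cells after 24 h dosing. Ten concentrations, 0.39 to 200 uM, run in duplicate at 0.5% v/v DMSO; gain or loss of signal versus DMSO.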

[8] = APR_HepG2_p53Act_72hr: Apredica 72-hour HepG2 Assay for p53 Activation (AID 2282923); conditions: high-content imaging, actives raise or lower the signal;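 further: average cellular p53 protein immunofluorescence intensity in HepG2 cells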
How it was run: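 Imaging-based endpoint: after 72 hr compound exposure (up to 200 uM, 0.5% DMSO), fixed and permeabilized monolayers were labelled with anti-p53 antibody and imaged; signal change in either direction was fitted relative to DMSO controls.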

[9] = APR_HepG2_MitoMass_72hr: Apredica 72-hour HepG2 Assay for Mitochondrial Mass (AID 2282924); conditions: high-content imaging, actives raise or lower the signal;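 further: MitoTracker Red CMXRos stain intensity per cell imaged as mitochondrial mass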
How it was run: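 Readout is imaged MitoTracker Red (250 nM, 30 min, pre-fixation) signal, fitted bidirectionally against DMSO baseline. Human HepG2 liver cells received compound 0.39–200 uM in duplicate for 72 hr, final DMSO 0.5%.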

Measured: AC50

CC(C)(C)C(=O)C(Oc1ccc(Cl)cc1)n1cncn1 (stereo not drawn)
active: [1] 78.6 µM
inactive: [2] | [3] | [4] | [5] | [6] | [7] | [8] | [9]

CCOP(=O)(OCC)Oc1nc(Cl)c(Cl)cc1Cl
inactive: [1] | [2] | [3] | [4] | [5] | [6] | [7] | [8] | [9]

Nc1cnn(-c2ccccc2)c(=O)c1Cl
inactive: [1] | [2] | [3] | [4] | [5] | [6] | [7] | [8] | [9]

COP(=S)(OC)Oc1ccc([N+](=O)[O-])c(C)c1
active: [1] 87.9 µM
inactive: [2] | [3] | [4] | [5] | [6] | [7] | [8] | [9]

COP(=O)(OC)O/C(C)=C/C(=O)N(C)C
inactive: [1] | [2] | [3] | [4] | [5] | [6] | [7] | [8] | [9]

CC(C)C1(C)N=C(c2ncccc2C(=O)O)NC1=O (stereo not drawn)
inactive: [1] | [2] | [3] | [4] | [5] | [6] | [7] | [8] | [9]

CCN(CC)c1nc(C)cc(OP(=S)(OC)OC)n1
inactive: [1] | [2] | [3] | [4] | [5] | [6] | [7] | [8] | [9]

OC(c1ccc(Cl)cc1)(c1ccc(Cl)cc1)C(Cl)(Cl)Cl
inactive: [2] | [3] | [6] | [8] | [9]
active: [1] 32.2 µM | [4] 32.2 µM | [5] 68.8 µM | [7] 107 µM

COc1cc(OC)nc(NC(=O)NS(=O)(=O)c2ncccc2OCC(F)(F)F)n1
inactive: [1] | [2] | [3] | [4] | [5] | [6] | [7] | [8] | [9]

CNC(=O)Oc1cccc2ccccc12
active: [1] 102 µM | [2] 97.3 µM | [5] 102 µM | [9] 36 µM
inactive: [3] | [4] | [6] | [7] | [8]

COc1cc(Cl)c(OC)cc1Cl
inactive: [1] | [2] | [3] | [4] | [5] | [6] | [7] | [8] | [9]

Cc1cc(C)nc(Nc2ccccc2)n1
inactive: [2] | [3] | [4] | [5] | [6] | [7] | [8] | [9]
active: [1] 46.3 µM

CSC(=O)c1c(C(F)F)nc(C(F)(F)F)c(C(=O)SC)c1CC(C)C
active: [1] 73.9 µM | [3] 67.7 µM | [4] 64.6 µM
inactive: [2] | [5] | [6] | [7] | [8] | [9]

CC(C)N1C(=O)c2ccccc2NS1(=O)=O
inactive: [1] | [2] | [3] | [4] | [5] | [6] | [7] | [8] | [9]

N#Cc1c(Cl)cccc1Cl
inactive: [1] | [2] | [3] | [4] | [5] | [6] | [7] | [8] | [9]

CCOc1cc(C(C)(C)C)ccc1C1COC(c2c(F)cccc2F)=N1 (stereo not drawn)
inactive: [2] | [3] | [5] | [6] | [7] | [9]
active: [1] 103 µM | [4] 47.2 µM

Cc1nc(N(C)C)nc(OC(=O)N(C)C)c1C
inactive: [1] | [2] | [3] | [4] | [5] | [6] | [7] | [9]

COC(=O)NC(=S)Nc1ccccc1NC(=S)NC(=O)OC
active: [1] 26.1 µM | [9] 41.6 µM
inactive: [2] | [3] | [4] | [5] | [6] | [7] | [8]

O=C(O)c1c(Cl)ccc2cc(Cl)cnc12
inactive: [1] | [2] | [3] | [4] | [5] | [6] | [7] | [9]
